We go through 40 compounds from PubChem BioAssay (NCI).

Structures are written as SMILES. The panel holds about 83,000 compounds, 20% with a hit somewhere; the sample as a whole holds those more often.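 Activity criterion: percent growth below 10, measured after cells in 96-well plates were exposed to a single compound concentration for 48 hours.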 A number with no mark means an inactive call. Active and inactive are the calls of the source.

The assay relates to MDA-MB-468 breast. Nature of the assay: NCI-60 one-dose screen, 48 h (100 = growth as untreated, 0 = no growth, -100 = all killed). Conditions: 10 µM unless noted.
As to `COc1ccccc1C(C[N+](=O)[O-])c1c(-c2ccccc2)[nH]c2cc(C)ccc12` (stereo not given), the growth was 44.4%. For `O=[N+]([O-])c1cccc(N=C(Nc2cccc([N+](=O)[O-])c2)c2ccccc2)c1`, the growth was 43.2%. For `CC1(COc2ccc3c(c2)ncn3-c2ccc3cccc(N4CCC(N)CC4)c3n2)COC1`, the growth was -20.6% (active). Take `CC(C)(C)OC(=O)CC1(O)CCCCC1`: the growth is 94.5%.

In the case of `NC(=NCCCCCCN=C(N)/N=C(\N)Nc1ccc(Cl)cc1)/N=C(\N)Nc1ccc(Cl)cc1`, the growth is -69% (active). For `CC1=NC2=NN3C(=NN2C(c2ccccc2)=C1)N=NC(c1ccc(Br)cc1)=C3c1ccc(Br)cc1` the value was 105%; for `c1ccc2c(c1)Sc1ccccc1S2`, 93.7%.

Take `CC1=C(C)C(=O)C(Nc2ccc(C)c(C)c2)=C(Br)C1=O`: the growth was 1.26% (active). For `CC(C)(C)c1ccc(/C=C/C(=O)Nc2ccc(O)cc2)cc1` the value was 92.2%; for `CC1(C)OC2OC3C(CN)OC(c4ccccc4)OC3C2O1` (stereo not given), 116%; for `COc1cc(-c2cc(C(=O)Nc3nc4ccccc4s3)nc3cc(-c4ccccc4)nn23)cc(OC)c1OC`, 59.6%. As to `COc1cc(/C=C/C(=O)/C=C/c2cc3ccc(Cl)cc3[nH]c2=O)ccc1O`, the growth was 98.4%. As to `Fc1ccc2nc(-c3cnn4cccnc34)sc2c1`, the growth was -2.57% (active). On to `O=C(Nc1ccccc1)Nc1nc2ccc([N+](=O)[O-])cc2s1`, for which the growth was -22.6% (active).

`Cn1cc(-c2cc3ncnc(Nc4ccc(NC(=O)Nc5cc(C(C)(C)C)on5)cc4)c3s2)cn1`: the growth was 31.7%. For `CNC(=O)c1cc(Oc2ccc(CC(=O)Nc3cc(C(C)(C)C)cn3C)cc2)ccn1` the value was 29.5%; for `C/C(=N\N1CC(=O)NC1=O)c1ccc([N+](=O)[O-])o1`, 95.7%.

In the case of `O=c1ccn(C2OC(CO)C(O)C2F)c(=O)[nH]1` (stereo not given), the growth is 105%. The figure for `COC(=O)CNC(=O)c1cccc(-c2cc(=O)c3c(OC)c(OC)c(OC)cc3o2)c1` is 89.8%; for `Cc1ccc2oc(=O)cc(C3C(C#N)=C(N)Oc4c3ccc3ccccc43)c2c1` (stereo not given) it is 63.8%. For `O=C1Nc2ccccc2/C1=C/c1cccn1C(=O)c1ccc(Cl)s1` the value was -16.5% (active).

Take `O=C(NCc1cccc(CNC(=O)Nc2nc3ccccc3[nH]2)c1)Nc1nc2ccccc2[nH]1`: the growth is -20.2% (active). For the compound `O=C1c2ccccc2C(=O)c2c1oc1ccc3ccccc3c21`, the growth was -10.4% (active). For `O=C(/C=C1\C(=O)N(Cc2ccc([N+](=O)[O-])cc2)c2ccccc21)c1ccc(OCCN2CCCC2)cc1` the value was 59.4%; for `COc1cc2nc(-c3ccc(C(F)(F)F)cc3)cc(OCCCN3CCCCC3)c2cc1OC`, 52.5%. The figure for `COc1ccc(C(=O)C(=O)c2ccccc2)cc1` is 101%; for `O=C1COc2ccccc2C(=O)N1CCCCN1CCCCC1` it is 76.3%. For `Cc1ccc2c(c1)/C(=N\N=C/c1cn(C(C)C)c3ccccc13)C(=O)N2` the value was 7.43% (active); for `COc1cc2ncnc(NC3CCC(O)CC3)c2cc1OC` (stereo not given), 96.7%. As for `Nc1c2ccccc2nc2ccccc12` (tested in a mixture with another compound), the growth is -18.6% (active). For `Cc1ccc(/C=C2\CN(Cc3cn(CCNc4ccnc5cc(Cl)ccc45)nn3)C/C(=C\c3ccc(C)cc3)C2=O)cc1` the value was -31.1% (active); for `CC(C)C(=O)Nc1nc2c(s1)CCCc1ccn(S(=O)(=O)c3ccccc3)c1-2`, 95.3%. Consider `CC(=O)OC1C=CC(OC(C)=O)O1` (stereo not given), for which the growth is 101%. With `COc1cc(-c2nc3sccn3c2-c2ccnc(NCCNS(=O)(=O)c3ccccc3)n2)ccc1F`, the growth is 40.2%. In the case of `COc1ccc(C(=O)c2cc3c(N)c(C(=O)Nc4cccc5ccccc45)sc3nc2C)cc1`, the growth is -0.26% (active). For `O[N+]1=CC=CCC1=S.On1ccccc1=S.[Zn]` the value was -75.8% (active); for `COc1cc(/C=C/C(=O)c2ccc(-n3cc(CN4CCN(c5cc6c(cc5F)c(=O)c(C(=O)O)cn6C5CC5)CC4)nn3)cc2)ccc1O`, 64.8%; for `O=C(/C=C/CN1CCCCC1)Nc1cc2c(Nc3ccc(F)c(Cl)c3F)ncnc2cc1OCCOC(F)F`, -48.7% (active).

Regarding `CC(=O)O[C@H]1CC[C@@]2(C)C(=CC[C@@H]3[C@@H]2CC[C@]2(C)C(=O)N(O)C(=O)C[C@@H]32)C1`, the growth is 83.6%. The figure for `CCNC(=S)n1nc(SC)c(C(=O)OCC)c1N` is 114%.
